Assays:
Conditions in all cases: concentration: 1 μM, replicates: in singlicate; n = 1
[1] = tested on: PIP5K1A
[2] = tested on: PIP5K1C
[3] = tested on: PIP5K2B
[4] = tested on: T1, PIP5K2C
T1 construct: gene PIP4K2C

[5] = tested on: T2, PKAC-alpha
T2 construct: gene PRKACA

[6] = tested on: T3, PKAC-beta
T3 construct: gene PRKACB

[7] = tested on: PKMYT1
[8] = tested on: PKN1
[9] = tested on: PKN2
[10] = tested on: PLK1
[11] = tested on: PLK2
[12] = tested on: PLK3
[13] = tested on: PLK4
[14] = tested on: PRKCD
[15] = tested on: PRKCE
[16] = tested on: PRKCH
[17] = tested on: PRKCI
[18] = tested on: PRKCQ
[19] = tested on: PRKD1
[20] = tested on: PRKD2
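Further: KINOMEscan kinase panel screen.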

Structure (SMILES)	%Inh [1]	%Inh [2]	%Inh [3]	%Inh [4]	%Inh [5]	%Inh [6]	%Inh [7]	%Inh [8]	%Inh [9]	%Inh [10]	%Inh [11]	%Inh [12]	%Inh [13]	%Inh [14]	%Inh [15]	%Inh [16]	%Inh [17]	%Inh [18]	%Inh [19]	%Inh [20]
Nc1n[nH]c2cnc(-c3ccccc3)cc12 [SB-642124]	40%	0%	32%	18%	0%	0%	15%	0%	31%	0%	49%	43%	1%	17%	24%	38%	4%	45%	5%	4%
c1ccc(-c2n[nH]cc2Nc2ccnc3ccccc23)nc1 [GW694077]	10%	73%	54%	72%	0%	0%	0%	7%	0%	0%	0%	0%	48%	0%	22%	0%	48%	0%	91.8%	96.2%
CCS(=O)(=O)c1ccc(OC)c(Nc2nccc(-c3c(-c4cccc(NC(=O)c5c(F)cccc5F)c4)nn4ncccc34)n2)c1 [GSK326180]	0%	8%	0%	40%	0%	0%	0%	0%	0%	0%	0%	5%	16%	0%	12%	18%	16%	27%	0%	9%
c1ccc(-c2cnc3nccnn23)cc1 [AH20685]	0%	24%	13%	0%	0%	0%	0%	7%	0%	0%	0%	0%	0%	0%	0%	4%	3%	0%	0%	0%
O=C(NC1CCN(c2ccnc(Nc3ccc(F)cc3)n2)C1)c1cc2ccccc2s1 (stereo not shown) [GSK1379716]	7%	60%	0%	42%	0%	0%	6%	0%	0%	7%	0%	0%	1%	0%	2%	30%	15%	16%	21%	28%
Cn1cc(-c2[nH]c3cc(NC(=O)[C@H](N)C4CCCCC4)cc4c3c2C=NNC4=O)cn1	33%	52%	82%	41%	70%	63%	2%	88%	90.5%	0%	68%	36%	99.9%	45%	79%	53%	59%	78%	0%	0%
Cc1ccc(C(=O)N2CC[C@@H](O)C2)cc1-n1c(C)cc(OCc2ccc(F)cc2F)c(Br)c1=O	0%	50%	0%	38%	3%	0%	0%	16%	0%	0%	0%	0%	0%	0%	0%	0%	2%	0%	0%	0%
CC(=O)N1CCN(c2ccc(Nc3nccc(-c4sc(C(C)C)nc4-c4cccc(NS(=O)(=O)c5cccc(Cl)c5)c4)n3)cn2)CC1 [GSK1660437]	0%	15%	15%	66%	0%	6%	0%	57%	12%	0%	5%	0%	99.8%	1%	0%	19%	13%	13%	89%	95.3%
CCCCc1nn2ncccc2c1-c1ccnc(Nc2ccc(N3CCN(C)CC3)cc2)n1 [GW684941]	33%	48%	5%	96.7%	0%	8%	0%	5%	0%	0%	0%	0%	74%	0%	14%	0%	17%	0%	63%	55%
Cc1cccc(NC(=O)Nc2ccc(Oc3ncnc4ccn(C)c34)cc2)c1	0%	49%	2%	32%	0%	0%	0%	0%	0%	0%	0%	3%	0%	0%	7%	0%	0%	0%	0%	0%
FC(F)(F)c1ccc(/C=C/c2cncnc2Nc2ccc3[nH]c(Cc4ccccc4)nc3c2)cc1 [GW709199]	32%	30%	0%	38%	0%	29%	25%	0%	12%	0%	0%	0%	0%	25%	0%	0%	55%	0%	0%	3%
O=C(Nc1cccc(-c2nn3ccccc3c2-c2ccnc(Nc3cccc(C(F)(F)F)c3)n2)c1)c1c(F)cccc1F [GSK292658]	0%	0%	5%	10%	0%	13%	0%	11%	0%	0%	0%	0%	3%	0%	0%	17%	9%	20%	0%	0%
COc1cc2c(cc1OCCN1CCNCC1)ncc1c3ccc(C#N)cc3[nH]c21	58%	1%	46%	16%	0%	0%	0%	61%	41%	28%	22%	20%	32%	0%	19%	0%	24%	0%	0%	0%
Cl.Cl.NCC(NC(=O)c1cc(-c2ccccc2)c(-c2ccnc3[nH]ccc23)s1)c1ccccc1 (stereo not shown) [GSK1321561]	8%	50%	14%	7%	98.3%	97%	3%	25%	19%	5%	30%	0%	4%	98%	69%	86%	37%	49%	38%	8%
O=c1[nH]cc(-c2ccc(N3CCOCC3)cc2)c2sc(-c3cn[nH]c3)cc12 [GSK2276055]	0%	24%	1%	0%	0%	0%	0%	15%	0%	7%	18%	0%	17%	0%	0%	0%	17%	21%	0%	30%
O=C(Nc1cccc(-c2nn3ncccc3c2-c2ccnc(Nc3ccccc3)n2)c1)c1c(F)cccc1F [GSK198271]	0%	0%	11%	27%	5%	2%	7%	8%	0%	3%	55%	82%	1%	0%	8%	16%	9%	48%	27%	20%
Nc1ncc(-c2cccnc2)c2scc(-c3ccc4c(c3)CCN4C(=O)Cc3ccccc3)c12 [GSK683281]	0%	17%	19%	0%	31%	13%	13%	30%	18%	5%	0%	0%	15%	25%	0%	33%	33%	14%	23%	73%
